Screening data as filed in PubChem BioAssay.
A selection: hits, their analogues and other compounds. The true share with any hit is near 4.5%.
Rtt109 Vps75: inhibitors of Candida albicans Rtt109/Vps75 histone acetyltransferase. 0.16% of 330,000 active. Q5AAJ8. purified Rtt109/Vps75, ThioGlo CoA-SH fluorescence, 4 h. inhibition, % at 34.9 µM;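 active means inhibition of at least 50% in every replicate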
Efflux pump mplx: antifungal efflux pump inhibition, Nile Red retention; S. cerevisiae Candida pump triplex; 0.44% of 330,000 active; inhibition, % at 10 µM;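 active means plate passing quality check with inhibition over a set limit, or well fluorescence over plate mean plus 4 SD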;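 further: Nile Red retained in pooled yeast measured as flow cytometry median fluorescence; 0% = buffer negative control and 100% = Enniatin B positive control; higher means more Nile Red kept so more efflux inhibition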
ALR inh: inhibitors of human sulfhydryl oxidase ALR. P55789. purified ALR, DTT oxidation, H2O2 HRP-luminol luminescence. inhibition, % (test concentration not listed). 3.8% of 290,000 active;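 active means mean replicate inhibition above about 79%, with every replicate also reaching it, limit read from the data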
Target sequence (P55789 whole entry, looked up): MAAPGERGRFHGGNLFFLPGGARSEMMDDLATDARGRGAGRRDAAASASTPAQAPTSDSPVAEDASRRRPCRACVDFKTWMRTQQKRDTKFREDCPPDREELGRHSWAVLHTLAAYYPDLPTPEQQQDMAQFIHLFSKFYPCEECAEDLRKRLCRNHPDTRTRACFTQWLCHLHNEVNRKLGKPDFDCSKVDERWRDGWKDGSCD
Rce1 inh: inhibitors of yeast Ras-converting enzyme. 0.27% of 290,000 active. Q03530. yeast membranes, quenched prenylated peptide cleavage fluorescence. calls only. AID 2563;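 active means fall in fluorescence gain of 50% or more versus controls, with final raw signal at or below 3038400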;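 further: plate controls were neutral control wells for no effect and wells lacking membranes for full effect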
GRK2 aptamer HTS: blocks RNA aptamer binding to human GRK2. P25098. bead flow cytometry, FAM-aptamer displacement from GRK2. inhibition of aptamer binding, % at 10 µM. 0.59% of 330,000 active. AID 488847;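 active means inhibition of aptamer binding above 40%, roughly 3 SD of noise, on plates passing a quality check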;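 further: median bead fluorescence of bound FAM aptamer so fluorescent compounds give negative values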
HDAC3 inh: blocks human histone deacetylase 3; recombinant HDAC3, fluorogenic peptide/trypsin coupled, fluorescence; inhibition, % at 8.3 µM; 0.15% of 320,000 active; in the data active means inhibition above about 26%, passing the limit was not always enough
Target sequence (O15379 whole entry, looked up): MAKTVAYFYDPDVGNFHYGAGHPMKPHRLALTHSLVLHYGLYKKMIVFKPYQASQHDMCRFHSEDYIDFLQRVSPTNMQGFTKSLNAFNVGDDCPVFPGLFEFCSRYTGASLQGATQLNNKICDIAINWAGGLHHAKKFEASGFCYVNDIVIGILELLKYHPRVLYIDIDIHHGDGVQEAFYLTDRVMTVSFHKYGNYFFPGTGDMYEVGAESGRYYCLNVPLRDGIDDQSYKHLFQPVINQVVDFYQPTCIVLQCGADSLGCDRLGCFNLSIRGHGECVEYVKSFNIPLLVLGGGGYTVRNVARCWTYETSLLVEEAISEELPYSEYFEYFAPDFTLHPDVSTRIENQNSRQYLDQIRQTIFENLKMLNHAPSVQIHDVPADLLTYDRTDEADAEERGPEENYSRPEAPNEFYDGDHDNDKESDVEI
GRK2 inh confirm: human GRK2 inhibition confirmation, cherry pick 1; shares compounds with GRK2 aptamer HTS; bead-bound GRK2, FAM-aptamer displacement, flow cytometry; aptamer displacement, % at 10 µM; 4% of 2,000 active; AID 504451;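 active means aptamer displacement above 40%, near three times the noise of non-fluorescent compounds, on plates passing quality checks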;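 further: negative values mostly reflect intrinsic compound fluorescence rather than true enhancement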
Aptamer quench 1: fluorescent aptamer quenching in GRK2 counter-screen dose response. shares compounds with GRK2 aptamer HTS. Fluorescent RNA aptamer beads, flow cytometry; stronger effect = higher value. fluorescence change (kMESF span), kMESF (no concentration beside the values). 110 tested, under 10 active;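 active means compounds whose bead fluorescence drops by more than 37 kMESF across the dose range, marking them as dye quenchers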
FAM quench CP1: counter-screen for GRK2 aptamer inhibitors: fluorescent aptamer quenchers | shares compounds with GRK2 aptamer HTS | Carboxyfluorescein RNA aptamer on beads, flow cytometry quenching; stronger effect = lower value | fluorescence response (% of DMSO), % at 10 µM | 2,000 tested, under 10 active;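 active means compounds that quench the bead-bound fluorescent RNA probe, cutting fluorescence to under half of the solvent control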;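 further: counterscreen run without GRK2 so only probe quenching by compound is measured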
GRK2 CP2: human GRK2 inhibition confirmation, cherry pick 2 | shares compounds with GRK2 aptamer HTS | bead-bound GRK2, FAM-aptamer displacement, flow cytometry | inhibition of aptamer binding, % at 10 µM | 360 tested, under 10 active | AID 504782;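 active means inhibition of aptamer binding above 40%, about triple the noise seen with nonglowing compounds, on plates passing quality control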;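 further: negative values mostly come from compounds that fluoresce themselves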
FAM quench SP: quenches fluorescent RNA aptamer, GRK2 hit artifact; shares compounds with GRK2 aptamer HTS; carboxyfluorescein RNA aptamer beads, flow cytometry quenching; stronger effect = lower value; fluorescence response vs DMSO, % at 10 µM; 360 tested, under 10 active;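 active means response vs DMSO under 50%, meaning signal dropped by over half, treated as fluorescence quencher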;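 further: labelled aptamer on streptavidin beads without GRK2 as a quench counter-screen; 100% = bead fluorescence of DMSO wells and lower means quenching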
FAM quench PS1: aptamer fluorescence quenching in GRK2 powder counter-screen; Bead-bound FAM RNA aptamer fluorescence quenching, flow cytometry; stronger effect = lower value; fluorescence ratio to DMSO, % at 11.1 µM; 35 tested, under 10 active; shares compounds with GRK2 aptamer HTS;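 active means compounds that dim the fluorescent label, raw bead signal shifting by over 33 units between lowest and highest dose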
The depositor's hits bear a star; i = inactive; u = inconclusive; x = no result shown.

SMILES | Rtt109 Vps75 | Efflux pump mplx | ALR inh | Rce1 inh | GRK2 aptamer HTS | HDAC3 inh | GRK2 inh confirm | FAM quench CP1 | others
CCC(/C=C1\Sc2ccc(OC)cc2N1CC)=C\c1sc2ccc(OC)cc2[n+]1CCCS(=O)(=O)[O-] | u | -0.1 | 97.0* | i | 91.0* | 3.8 | 84.9* | 107.6 | Aptamer quench 1=1.7
c1ccc2c(c1)CSc1ccccc1N2 | x | 0.0 | 98.3* | i | 97.0* | 10.0 | -3.8 | 97.3
COCCn1c(SCC#N)nnc1-c1ccccc1 | 1.8 | 0.0 | -13.3 | i | 0.0 | -2.0 | x | x
Cc1cccc(NC(=O)COC(=O)c2ccc(S(=O)(=O)N3CCCCCC3)cc2)c1 | -8.0 | x | x | x | x | x | -2.2 | 99.1
COC(=O)CCN1CCc2cc(N=Nc3ccc([N+](=O)[O-])cc3)ccc21 | 3.8 | 0.2 | -3.0 | i | 1.0 | 1.0 | x | x
C=CCN1C(=O)c2ccc(C(=O)Nc3ccccn3)cc2C1=O | 2.2 | -0.1 | x | i | 0.0 | -1.2 | x | x
COC(=O)C(Cc1ccccc1)NCC(=O)Nc1cccc(Cl)c1C (centres undefined) | -4.0 | -0.1 | -2.5 | i | 3.0 | 0.1 | x | x
Cc1cc(C)cc(NC(=O)COC(=O)COc2ccc(N(C)S(=O)(=O)c3cccs3)cc2)c1 | 1.4 | 0.3 | 9.2 | x | 41.0* | -1.9 | -3.1 | 98.4
O=C(O)c1ccccc1Nc1cccc(OCc2ccc3ccccc3n2)c1 | 5.0 | 0.0 | 57.5 | x | 0.0 | 5.6 | 6.1 | 90.0
COc1cc(/C=N/Nc2nc3ccccc3s2)cc([N+](=O)[O-])c1O | 5.6 | -0.1 | 20.4 | i | 68.0* | 11.9 | 2.0 | 98.5
CC(CC(=O)N1CCN(c2ccc(C(F)(F)F)cn2)CC1)n1ccnc1 (centres undefined) | 2.0 | 0.0 | -5.2 | i | 0.0 | -4.2 | x | x
O=C(CN1CCN(C(=O)N2CCOCC2)CC1)Nc1cc(Cl)ccc1Cl | 10.3 | 0.2 | -11.3 | i | 4.0 | -5.5 | x | x
O=C(NCc1ccco1)C1CCCN1C(=O)NCc1ccccc1 (centres undefined) | 5.6 | -0.1 | -1.9 | i | 0.0 | -6.4 | 1.1 | 97.3
Cc1c(C(=O)O)oc2c(F)cccc12 | 0.8 | 0.0 | -3.6 | i | 0.0 | -3.8 | x | x
O=C(O)C1CC(=O)N(c2ccc3c(c2)OCCO3)C1 (centres undefined) | -0.5 | 0.1 | -10.3 | i | 61.0* | 1.9 | 40.2* | 96.8 | Aptamer quench 1=-11.5;FAM quench PS1=101.0
CC(C)N(CCn1c(SCC(=O)Nc2cccnc2Cl)nc2ccccc2c1=O)C(C)C | 0.1 | -0.3 | x | x | 42.0* | -1.0 | x | x | GRK2 CP2=-8.5;FAM quench SP=99.0
CC(=O)Nc1ccc(OC(=O)c2ccco2)cc1 | 0.4 | -0.1 | -8.4 | i | 0.0 | 5.8 | x | x
O=C(Nc1ccc2oc(-c3cccnc3)nc2c1)c1ccc2c(c1)OCCO2 | -0.9 | 0.4 | -0.4 | i | 60.0* | 2.0 | 7.2 | 96.4
O=C(CCn1ccnc1)Nc1cc(Cl)ccc1O | 15.1 | -0.1 | 4.3 | i | 0.0 | -5.1 | x | x
Cc1ccc(/C=C/C(=O)NCCc2c[nH]c3ccccc23)o1 | 11.1 | -0.1 | 10.9 | i | 94.0* | -4.4 | -0.1 | 100.6
Cc1nnc(SCCCN2C(=O)c3ccccc3C2=O)o1 | 4.1 | 0.2 | x | x | 15.0 | x | -5.4 | 102.1
COC(=O)[C@H](Cc1ccccc1)NC(=O)N1CCN(c2ccc(F)cc2)CC1 | -19.9 | 0.0 | 98.4* | i | 0.0 | -7.1 | -1.4 | 98.8
CCn1nnc(NC(=O)COc2ccc([N+](=O)[O-])cc2)n1 | 0.1 | 0.1 | x | i | 2.0 | x | x | x
COC(=O)Cc1c(C)nc2nc(NCc3ccc(Cl)cc3)[nH]n2c1=O | -14.6 | 0.0 | x | i | 1.0 | 0.7 | x | x
Cc1c(NC(=O)c2ccc(CC(C)C)o2)c(=O)n(-c2ccccc2)n1C | 0.6 | 0.4 | 4.1 | i | 7.0 | 6.7 | x | x
SMILES | Rtt109 Vps75 | Efflux pump mplx | ALR inh | Rce1 inh | GRK2 aptamer HTS | HDAC3 inh | GRK2 inh confirm | FAM quench CP1 | others
COc1ccc2c(c1)C1(Nc3ccccc3-c3nc4ccccc4n31)C(=O)N2 (centres undefined) | x | 0.1 | 3.7 | i | 0.0 | 0.8 | x | x
Cc1ccccc1NC(=O)c1cccnc1 | -7.4 | 0.2 | -0.2 | i | 0.0 | -8.0 | x | x
CC(=O)Nc1ccc(C=NNc2ccc([N+](=O)[O-])cc2S(=O)(=O)Nc2ccccc2C(=O)O)cc1 | 11.4 | 0.2 | 65.5 | x | 0.0 | 6.2 | x | x
O=C(OCCOCCN=C1NS(=O)(=O)c2ccccc21)c1ccccc1 | -2.8 | -0.1 | -5.0 | i | 0.0 | -0.3 | x | x
CCOC(=O)C1(Cc2cccc(Cl)c2)CCCN(C(=O)CN2C(=O)CSC2=O)C1 (centres undefined) | -7.2 | -0.1 | -4.3 | i | 5.0 | -0.2 | x | x
Cc1cc(=O)[nH]c(SCC(=O)NCc2ccco2)n1 | -27.9 | -0.1 | -20.2 | i | 54.0* | 17.6 | 94.4* | 99.1 | Aptamer quench 1=2.1;FAM quench PS1=100.0
O=C(CNc1ccccc1F)Nc1cc(S(=O)(=O)N2CCCCC2)ccc1Cl | 9.5 | -0.2 | -13.0 | x | 52.0* | -4.8 | 3.1 | 93.1
N#C/C(=C\c1ccc(C(=O)O)cc1)c1nc2sc3c(c2c(=O)[nH]1)CCCC3 | -1.3 | x | x | x | x | x | x | x
COc1ccc(-c2cn3c(C)c(C(=O)N4CCCc5ccccc54)sc3n2)cc1 | 6.4 | -0.1 | -0.5 | i | 81.0* | 15.1 | -0.4 | 97.3
CS(=O)(=O)N(Cc1ccccc1)c1ccc(C(=O)Nc2ccccc2C(=O)O)cc1 | 2.0 | -0.2 | 0.8 | i | 51.0* | -10.0 | -3.3 | 96.0
Cc1ccc[n+](CC(=O)Nc2cc(C(F)(F)F)ccc2N2CCOCC2)c1 | 3.6 | 0.0 | 4.3 | i | 0.0 | 2.4 | x | x
COc1ccc(NC(=O)CN(C)C(=O)c2ccc(NS(=O)(=O)c3cccc([N+](=O)[O-])c3)cc2)cc1 | 18.2 | -0.1 | -0.3 | i | 0.0 | 3.1 | x | x
O=C(NC1CCCCC1)c1cc(C2CC2)nn1-c1ccccc1 | 13.7 | 0.1 | x | x | 89.0* | x | 1.2 | 96.9
CC1CCN(c2nc(CN3CCCCC3)nc3scc(-c4ccccc4)c23)CC1 | 61.0* | 0.8 | -2.0 | i | 0.0 | 8.2 | -3.1 | 94.5
